Measured values from PubChem BioAssay (NCI).
This is part of a sample that, as a whole, favours compounds with a hit. Of some 79,000 tested, about 15% had one in any assay. The source made the active and inactive calls. No stated cut-off is given here; in the data, active means growth inhibition above about 70%; inactive means the rest.

Experiments:
[1] = NCI Yeast Anticancer Drug Screen. Data for the rad52 strain (AID 147);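 further: 0% = growth of vehicle-treated control cultures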; conditions: S. cerevisiae rad52 mutant growth inhibition, hits give high values
Summary of the method: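 Read-out: growth inhibition versus vehicle-treated controls. Cells were a DNA repair-deficient yeast strain treated with compounds.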

[2] = NCI Yeast Anticancer Drug Screen. Data for the wt1 strain (AID 149);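 further: 0% = growth of vehicle-treated wt1 cultures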; conditions: S. cerevisiae wt1 strain (SPY 50644) growth inhibition, hits give high values
Summary of the method: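 Yeast wt1 strain exposed to compounds; growth inhibition measured relative to vehicle-treated controls.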

[3] = NCI Yeast Anticancer Drug Screen. Data for the rad50EPP+ strain (AID 151);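 further: 0% = growth of vehicle-treated control cultures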; conditions: S. cerevisiae rad50 mutant strain, hits give high values
Summary of the method: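 Growth inhibition read against vehicle controls in rad50EPP+ yeast, a strain altered in DNA damage repair, after compound exposure.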

[4] = NCI Yeast Anticancer Drug Screen. Data for the mgt1 strain (AID 153); conditions: S. cerevisiae mgt1 mutant growth inhibition, hits give high values
Summary of the method: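 mgt1 yeast grown with test compound; read-out is growth inhibition versus vehicle-treated cultures.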

[5] = NCI Yeast Anticancer Drug Screen. Data for the rad50 strain (AID 155);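 further: 0% = growth of vehicle-only cultures of the same strain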; conditions: S. cerevisiae rad50 strain growth inhibition, hits give high values
Summary of the method: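 Yeast carrying a defined DNA repair defect were exposed to test compounds, and growth was compared with vehicle-treated controls to give percent inhibition.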

[6] = NCI Yeast Anticancer Drug Screen. Data for the mec2-1 strain (AID 157); conditions: S. cerevisiae mec2-1 strain, hits give high values
Summary of the method: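 Yeast mec2-1 mutant treated with compound. Readout: growth inhibition vs vehicle controls.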

[7] = NCI Yeast Anticancer Drug Screen. Data for the sgs1 mgt1 strain (AID 161);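 further: 0% = growth of cultures given vehicle only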; conditions: S. cerevisiae sgs1 mgt1 strain, hits give high values
Summary of the method: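 Mutant yeast exposed to compound; growth scored against vehicle-only wells.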

[8] = NCI Yeast Anticancer Drug Screen. Data for the CLN2oe strain (AID 163);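 further: 0% = growth of vehicle-only control cultures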; conditions: S. cerevisiae CLN2oe strain, hits give high values
Summary of the method: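 Read-out: yeast growth inhibition, expressed relative to vehicle-only controls. The strain bears an engineered cell-cycle alteration.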

[9] = NCI Yeast Anticancer Drug Screen. Data for the cln2 rad14 strain (AID 165);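 further: 0% = growth equal to vehicle treated cultures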; conditions: S. cerevisiae cln2 rad14 strain, hits give high values
Summary of the method: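 cln2 rad14 yeast strain; compound exposure; growth inhibition read vs vehicle controls.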

[10] = NCI Yeast Anticancer Drug Screen. Data for the bub3 strain (AID 167); conditions: S. cerevisiae bub3 mutant strain, hits give high values
Summary of the method: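 Compounds were applied to a genetically altered yeast strain carrying a cell-cycle control defect. Growth inhibition was scored against vehicle-treated controls.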

[11] = NCI Yeast Anticancer Drug Screen. Data for the wt2 strain (AID 169);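 further: 0% = growth of vehicle-treated yeast cultures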; conditions: S. cerevisiae wt2 strain growth inhibition, hits give high values
Summary of the method: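 Read-out: growth inhibition versus vehicle-treated control cultures after compound exposure of the yeast strain.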

[12] = NCI Yeast Anticancer Drug Screen. Data for the sgs1 strain (AID 173);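 further: 0% = growth of vehicle-only control cultures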; conditions: S. cerevisiae sgs1 mutant, hits give high values
Summary of the method: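 Read-out: yeast growth inhibition relative to vehicle controls, following compound exposure of a strain with a defined DNA repair/cell cycle alteration.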

[13] = NCI Yeast Anticancer Drug Screen. Data for the mlh1 rad18 strain (AID 175); conditions: S. cerevisiae mlh1 rad18 strain growth inhibition, hits give high values
Summary of the method: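 Yeast w/ defined DNA-repair lesions; compound exposure; growth vs vehicle controls → % inhibition.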

[14] = NCI Yeast Anticancer Drug Screen. Data for the rad18 strain (AID 177); conditions: S. cerevisiae rad18 mutant growth inhibition, hits give high values
Summary of the method: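 Readout: growth inhibition vs vehicle controls. Cells: genetically altered yeast strain, DNA repair defect.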

[15] = at 5.0 µM (retest, dose inferred, filed as 0.5)
[16] = at 50.0 µM (retest, dose inferred, filed as 5.0)

Measured: growth inhibition

N#C/C(=C\c1cccc(OCc2ccccc2)c1)c1ccc([N+](=O)[O-])cc1
inactive: [1]; at 1.2 µM -24% | [1]; at 3.7 µM -19% | [1]; at 11.0 µM -26% | [1]; at 33.0 µM -28% | [1]; at 100.0 µM -37% | [2]; at 1.2 µM -18% | [2]; at 3.7 µM -4% | [2]; at 11.0 µM -22% | [2]; at 33.0 µM -28% | [2]; at 100.0 µM -33% | [3]; at 1.2 µM -66% | [3]; at 3.7 µM -49% | [3]; at 11.0 µM -63% | [3]; at 33.0 µM -82% | [3]; at 100.0 µM -88% | [4]; at 1.2 µM -35% | [4]; at 3.7 µM -29% | [4]; at 11.0 µM -61% | [4]; at 33.0 µM -53% | [4]; at 100.0 µM -71% | [5]; at 1.2 µM -5% | [5]; at 3.7 µM -25% | [5]; [15] 53% | [5]; at 11.0 µM -22% | [5]; at 33.0 µM -23% | [5]; at 50.0 µM 10.9% | [5]; at 100.0 µM -23% | [6]; at 1.2 µM -88% | [6]; at 3.7 µM -74% | [6]; [15] 61% | [6]; at 11.0 µM -81% | [6]; at 33.0 µM -91% | [6]; at 50.0 µM 14.2% | [6]; at 100.0 µM -96% | [7]; [15] -10% | [7]; [16] 43% | [7]; at 50.0 µM 27.9% | [8]; at 1.2 µM 11% | [8]; at 3.7 µM -17% | [8]; at 11.0 µM -28% | [8]; at 33.0 µM -31% | [8]; at 100.0 µM -39% | [9]; [15] 33% | [9]; [16] 43% | [9]; at 50.0 µM 0.05% | [10]; at 1.2 µM -28% | [10]; at 3.7 µM -42% | [10]; [15] -5% | [10]; at 11.0 µM -37% | [10]; at 33.0 µM -40% | [10]; [16] 29% | [10]; at 50.0 µM 61.1% | [10]; at 100.0 µM -60% | [11]; at 1.2 µM -34% | [11]; at 3.7 µM -43% | [11]; at 11.0 µM -49% | [11]; at 33.0 µM -61% | [11]; at 100.0 µM -75% | [12]; at 1.2 µM -39% | [12]; at 3.7 µM -47% | [12]; at 11.0 µM -64% | [12]; at 33.0 µM -54% | [12]; at 100.0 µM -59% | [13]; [15] 50% | [13]; at 50.0 µM 15.2% | [14]; at 1.2 µM -26% | [14]; at 3.7 µM -29% | [14]; at 11.0 µM -24% | [14]; at 33.0 µM -49% | [14]; at 100.0 µM -36%
active: [5]; [16] 97% | [6]; [16] 96% | [13]; [16] 98%

CC1OCC2OC(C)OC(C3C4=C(CC(C)(C)CC4=O)OC4=C3C(=O)CC(C)(C)C4)C2O1 (stereo not drawn)
active: [5]; at 50.0 µM 82.2% | [5]; at 100.0 µM 80%
inactive: [1]; at 1.2 µM 0% | [1]; at 3.7 µM 4% | [1]; at 11.0 µM 17% | [1]; at 33.0 µM 38% | [1]; at 100.0 µM 56% | [2]; at 1.2 µM -2% | [2]; at 3.7 µM 2% | [2]; at 11.0 µM 6% | [2]; at 33.0 µM 24% | [2]; at 100.0 µM 45% | [3]; at 1.2 µM -3% | [3]; at 3.7 µM -5% | [3]; at 11.0 µM -4% | [3]; at 33.0 µM -1% | [3]; at 100.0 µM 1% | [4]; at 1.2 µM -1% | [4]; at 3.7 µM 2% | [4]; at 11.0 µM 2% | [4]; at 33.0 µM 2% | [4]; at 100.0 µM 21% | [5]; at 1.2 µM 7% | [5]; at 3.7 µM -32% | [5]; [15] 10% | [5]; at 11.0 µM 49% | [5]; at 33.0 µM 61% | [5]; [16] 57% | [6]; at 1.2 µM 0% | [6]; at 3.7 µM 3%
